Test [1] relates to Human papillomavirus type 1a protein E7 (residues 44-93). As to the kind of experiment: small molecules binding HPV E7 44-93 – biochemical, small-molecule microarray, residues 44-93, 635 nm fluorescence, primary screen (AID 1108).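 Note: E7 fragment applied at 1 µg/mL in TBST for 1 h at 4 C; score combines spot fluorescence with its signal to noise ratio.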 To be noted: fluorescence 635 nm, higher = more signal.
The nature of test [2]: hepatitis C replication reporter changes, two-sided – Huh7 cells, luciferase reporter, HCV replication inhibitor project, primary screen (AID 1109).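 Note: huh7 hepatoma cells harbouring a luciferase neomycin HCV replicon reporter; luciferase luminescence as measure of HCV replicon replication; test concentration not given here.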 To be noted: Huh7 HCV replicon luciferase reporter, 48 h; higher = more signal. On the technique in general: Reporter assays use an easily measured gene product as a stand-in for the process of interest.
The target of test [3] is Left-right determination factor 2 (Homo sapiens) (UniProt O00292). Put plainly: small molecules binding LEFTY2 protein – biochemical, small-molecule microarray, 635 nm fluorescence scan, primary screen (AID 1110). To be noted: higher = more signal.
Sequence of Left-right determination factor 2 (Homo sapiens) (O00292 whole entry, looked up): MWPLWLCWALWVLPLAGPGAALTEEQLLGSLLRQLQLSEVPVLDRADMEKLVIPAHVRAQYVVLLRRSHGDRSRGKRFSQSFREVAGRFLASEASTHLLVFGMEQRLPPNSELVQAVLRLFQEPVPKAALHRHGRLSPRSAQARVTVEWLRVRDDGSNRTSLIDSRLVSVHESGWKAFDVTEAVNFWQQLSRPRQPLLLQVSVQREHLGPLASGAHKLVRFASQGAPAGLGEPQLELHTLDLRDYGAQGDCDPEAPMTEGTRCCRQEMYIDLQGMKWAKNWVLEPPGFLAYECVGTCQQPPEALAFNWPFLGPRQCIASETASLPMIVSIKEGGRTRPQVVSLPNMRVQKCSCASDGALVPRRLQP
Test [4] deals with Calmodulin-1 (Homo sapiens) (UniProt P0DP23). Put plainly: small molecules binding calmodulin-1 with EGTA – biochemical, small-molecule microarray, Cy5-labelled CALM1, profiling panel (AID 1111).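 Note: labelled calmodulin applied in Tris saline Tween buffer holding calcium plus EGTA and DTT.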 To be noted: Cy5-CALM1 binding fluorescence, higher = more signal.
For test [5] the target is unchanged. Put plainly: small molecules binding Ca-loaded calmodulin-1 – biochemical, small-molecule microarray, Cy5-labelled CALM1, plus calcium, artefact control for SMM control-protein annotation, profiling panel (AID 1112).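 Note: score merges spot fluorescence with signal to noise from triplicate slides.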 Conditions: Cy5-CALM1 binding fluorescence, higher = more signal.
A short description of test [6]: probe aWnt5a binding to arrayed compounds – biochemical, biotinylated probe, 635/667 nm fluorescence, primary screen (AID 1113).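 Note: score merges 667 nm fluorescence intensity with signal-to-noise per printed feature.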 To be noted: small-molecule microarray, higher = more signal.
Test [7] is described as follows: probe aShh binding to arrayed compounds – biochemical, biotinylated probe, 635/667 nm fluorescence, primary screen (AID 1114).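 Note: probe is biotin-labelled aShh protein from a stem cell growth factor screen; measures binding of labelled protein to compounds printed on the slide; score merges feature fluorescence at 667 nm with signal-to-noise.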 To be noted: small-molecule microarray, higher = more signal.
Test [8] in a line: probe aNog binding to arrayed compounds – biochemical, biotinylated probe, 635/667 nm fluorescence, primary screen (AID 1115).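 Note: probe is biotinylated aNog protein used at 0.15 µg/mL for 1 h at 4 C; z-score combines 667 nm fluorescence of each spot with its signal to noise.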 To be noted: small-molecule microarray, higher = more signal.
Test [9] deals with Torsin-1A-interacting protein 1 (Homo sapiens) (UniProt Q5JTV8). Put plainly: compound microarray binding of lysate hLAP1 – cell lysate, small-molecule microarray, COS7 lysate, 635/667 nm fluorescence, primary screen (AID 1116). To be noted: 635 nm fluorescence, higher = more signal.
Sequence of Torsin-1A-interacting protein 1 (Homo sapiens) (Q5JTV8 whole entry, looked up): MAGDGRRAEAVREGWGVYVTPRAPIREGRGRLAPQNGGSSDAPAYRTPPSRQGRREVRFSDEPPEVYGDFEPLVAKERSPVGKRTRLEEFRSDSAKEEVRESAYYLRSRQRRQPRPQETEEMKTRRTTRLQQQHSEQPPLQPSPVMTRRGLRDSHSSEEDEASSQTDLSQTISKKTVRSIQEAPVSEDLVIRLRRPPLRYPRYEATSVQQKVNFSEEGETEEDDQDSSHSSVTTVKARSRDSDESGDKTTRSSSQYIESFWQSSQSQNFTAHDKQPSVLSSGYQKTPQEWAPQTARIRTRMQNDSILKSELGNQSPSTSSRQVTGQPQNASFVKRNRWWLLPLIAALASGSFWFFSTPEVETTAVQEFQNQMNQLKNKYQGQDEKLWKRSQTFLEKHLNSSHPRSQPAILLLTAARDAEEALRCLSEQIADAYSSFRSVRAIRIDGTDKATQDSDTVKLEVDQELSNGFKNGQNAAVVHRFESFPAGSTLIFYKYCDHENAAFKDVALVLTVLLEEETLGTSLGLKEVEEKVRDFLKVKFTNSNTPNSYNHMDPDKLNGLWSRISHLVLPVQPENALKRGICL
The target in test [10] is Alpha-bungarotoxin (Bungarus multicinctus) (UniProt P60615). Put plainly: compounds binding labelled alpha-BTX control protein – biochemical, small-molecule microarray, Alexa647 label, 635/667 nm fluorescence, artefact control for SMM control protein annotation, profiling panel (AID 1117). Conditions: alpha-BTX-A647 binding fluorescence, higher = more signal.
Sequence of Alpha-bungarotoxin (Bungarus multicinctus) (P60615 whole entry, looked up): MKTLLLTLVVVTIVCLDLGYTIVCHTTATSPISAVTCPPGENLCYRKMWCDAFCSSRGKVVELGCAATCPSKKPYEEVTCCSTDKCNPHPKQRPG

17 compounds from PubChem BioAssay can be followed below.

The structures appear in SMILES notation.

For the compound `CCOC(=O)C[C@H]1[C@H](OC(=O)c2cc3ccccc3oc2=O)[C@@H](NC(=O)c2ccc(-c3ccccc3)cc2)c2cc(OCCCO)ccc2N1C(=O)Cc1ccc(OC)cc1`, the composite z-score is 0.697 in test [1]; 0.497 in test [3]; -0.0241 in test [4]; -0.273 in [5]; -0.0735 in [6]; -0.0035 in test [7]. The figures for the composite z-score in [8], in [9] and in test [10] were 0.179, 0.674 and 0.731, respectively. Besides, the z-score in test [2] was -0.971.
Regarding `COC(=O)[C@@]1(Cc2ccc(F)cc2)[C@H]2c3cc(C(=O)N4CCCC4)n(CCSCCO)c3C[C@H]2CN1C(=O)c1ccccc1`, the composite z-score in test [1] is 1.2; in [3], -0.721; in test [4], 1.34; in [5], 0.318; in [6], 0.0914; in test [7], 1.08. In addition, the composite z-score is 1.56 in test [8], 0.403 in [9] and 0.566 in test [10]. The compound further gave a z-score in test [2] of -1.24.
With `CCCCN1CC=CC23O[C@@H]4/C=C\CCC(C)OC(=O)C4[C@H]2C(=O)N(CCO)[C@@H]3C1=O` (stereo not given in full), the composite z-score in test [1] was -0.391; in test [3], -0.99; in [4] it was -0.896; in test [5], -0.272; in [6] it was -0.171; in [7], -0.2. For the same compound, the figures for the composite z-score in [8], in test [9] and in test [10] were 0.171, 3.55 and -0.238, respectively. The compound further registered a z-score in test [2] of -0.58.
As to `CS(=O)(=O)CCOC(=O)C1=CC(CCCO)=CC(C2CC2)N(Cc2sc3ccccc3c2Cl)C=C1C(=O)OCCS(C)(=O)=O` (stereo not given), the composite z-score was 0.632 in test [1]; 0.191 in test [3]; 1.18 in [4]; 0.811 in test [5]; 0.0324 in test [6]; 0.214 in test [7]. The composite z-score in test [8] is 0.614; in [9] it was -0.643; in test [10], 0.904. The compound further returned a z-score in [2] of -2.01.
For `[N-]=[N+]=Nc1ccccc1C[C@@]1(C(=O)NCc2ccccc2)N=C(c2ccc(OCCCO)cc2)O[C@@H]1c1ccccc1`, the composite z-score in [1] was found to be 1.08; in [3], 0.262; in test [4], 1.41; in [5] it was 0.313; in test [6] it was 0.534; in test [7] it was 0.0326. For the same compound, the composite z-score in test [8] worked out at 2.22; in test [9], 1.13; in test [10], 0.39. In test [2], this compound gave a z-score of -1.76.
For `C=CCOC(=O)[C@H]1[C@@H]2C(=O)O[C@@H](c3ccccc3)[C@@H](c3ccccc3)N2[C@@H](c2ccc(OCCOC(=O)[C@@H]3C[C@@H]4C(=O)N[C@@H](Cc5ccccc5)C(=O)N4[C@@H]3c3ccc(O)cc3)cc2)[C@]12C(=O)Nc1ccc(I)cc12`, the composite z-score was 1.27 in [1]; 0.898 in [3]; 0.367 in test [4]; 0.242 in [5]; -0.152 in [6]; -0.154 in test [7]. Moreover, the composite z-score in [8] is -0.432; in test [9], -0.164; in test [10], 0.875. In test [2], the z-score was -1.64.
Regarding `CCCNC(=O)[C@@]1(Sc2ccc(C)cc2)CC(=O)N(Cc2cc(C(F)(F)F)cc(C(F)(F)F)c2)[C@@H]1c1ccc(CO)cc1`, the composite z-score in test [1] was 0.156; in test [3] it was -0.272; in test [4] it was -0.159; in test [5] it was 0.441; in test [6], -0.0944; in [7], -0.291. For the same compound, the composite z-score in test [8] is -0.164; in test [9] it was 0.443; in [10], 0.0468. The compound also had a z-score in [2] of -1.83.
With `C=CCNC(=O)[C@H]1[C@@H]2C(=O)O[C@@H](c3ccccc3)[C@@H](c3ccccc3)N2[C@@H](c2ccc(OCCO)cc2)[C@]12C(=O)N(C(=O)OCCOC)c1ccc(C#CCNC(N)=O)cc12`, the composite z-score in test [1] came to 1.06; in [3] it was 0.716; in test [4], 1.17; in [5], 0.152; in test [6], 0.291; in [7], 0.194. Further, the composite z-score in test [8] amounted to 0.49; in test [9], 1.33; in [10], 2.1. Moreover, in [2], the z-score is -0.197.
As for `C=CCC(OC(C)=O)[C@@H]1[C@@H](N(Cc2ccc(-c3ccccc3)cc2)C(=O)Cc2ccc(OC)cc2)c2cc(OCCCO)ccc2N1C(=O)Cc1ccc(OC)cc1` (stereo not given in full), the composite z-score in test [1] is -0.37; in [3], 0.055; in [4], 0.194; in [5] it was 0.7; in test [6] it was 0.055; in [7], -0.229. The composite z-score in test [8] was -0.128; in [9], 0.468; in test [10], 0.171. The compound also yielded a z-score in test [2] of -0.496.
As for `COCCOC(=O)N1C(=O)[C@@]2(c3cc(C#CCNC(N)=O)ccc31)[C@H](C(=O)N1CCN(c3ncccn3)CC1)[C@H]1C(=O)O[C@H](c3ccccc3)[C@H](c3ccccc3)N1[C@@H]2c1ccc(O)cc1`, the composite z-score in test [1] was -0.381; in test [3] it was -1.67; in test [4], -0.777; in test [5] it was -0.686; in [6], -0.408; in [7] it was -0.461. In addition, the composite z-score in test [8] is -0.294; in [9], -0.92; in test [10], 0.165. Besides, in [2], the z-score stood at 0.894.
As for `COC(=O)[C@@]1(Cc2ccc(F)cc2)[C@H]2c3cc(C(=O)N(C)C)n(CCF)c3C[C@H]2CN1C(=O)c1ccccc1`, the composite z-score is -0.999 in test [1]; -0.0571 in test [3]; 0.838 in test [4]; 0.55 in [5]; 0.0657 in [6]; 0.337 in test [7]. In addition, the composite z-score in [8] is 0.787; in test [9] it was 0.163; in [10], 0.3. The same compound returned a z-score in test [2] of -1.38.
Turning to `C=C[C@H](OC)[C@@H](O)c1ccc(OC)c(O)c1`, the composite z-score in test [1] was -1.25; in test [3], -1.77; in test [4], -1.06; in test [5], -0.597; in test [6], -0.0981; in test [7], -0.0035. In addition, the results for the composite z-score in [8], in test [9] and in [10] were -0.326, -0.435 and -0.646, respectively. In test [2], the z-score worked out at 0.622.
In the case of `CC[C@@H](O[Si](C#C[Si](C(C)C)(C(C)C)C(C)C)(C(C)C)C(C)C)c1cn([C@H](C)c2ccccc2)nn1`, the composite z-score in test [1] was 0.818; in test [3], 0.435; in test [4] it was -0.273; in [5] it was -0.0786; in test [6], -0.0758; in test [7], 0.0637. The composite z-score is -0.28 in test [8], 0.651 in test [9] and 0.188 in test [10]. In addition, in test [2], the z-score was -0.772.
Turning to `COC(=O)[C@@]1(Cc2ccc(OC)cc2)[C@@H]2[C@@H](CC(=O)[C@H]2CC(=O)C(=O)N(C)C)CN1C(=O)c1ccccc1`, the composite z-score in test [1] was 1.42; in test [3], 0.243; in test [4], 2.66; in test [5] it was 1.51; in test [6], 0.346; in test [7], 2.46. Moreover, the composite z-score stood at 0.899 in test [8], 1.51 in [9] and 1.67 in test [10]. In test [2], the z-score was -2.35.
With `OCCCc1cc[n+](Cc2cc3c(cc2Br)OCO3)cc1`, the composite z-score is -0.945 in test [1]; -1.12 in test [3]; -1.81 in test [4]; 0.172 in [5]; -0.147 in test [6]; -0.207 in [7]. Further, the composite z-score in test [8] was -0.172; in [9], -0.81; in test [10] it was -2.04. In test [2], this compound returned a z-score of 1.05.
Consider `COC(=O)[C@@]1(Cc2ccc(OC)cc2)[C@H]2c3cc(C(=O)N(C)C)n(Cc4c(CO)[nH]cc(C)c4=O)c3C[C@H]2CN1C(=O)c1ccccc1`, for which the composite z-score was 0.784 in test [1]; -0.0944 in test [3]; 1.1 in test [4]; 0.351 in [5]; 0.302 in [6]; 0.04 in test [7]. Moreover, the composite z-score in test [8] was -0.211; in [9], 0.376; in test [10], 0.302. In [2], this compound gave a z-score of -1.37.
Consider `Cc1ccc(S[C@]2(C(=O)NC(C)C)CC(=O)N(Cc3ccccc3)[C@@H]2c2ccc(CO)cc2)cc1`, for which the composite z-score is -0.905 in test [1]; -1.82 in test [3]; -0.0379 in test [4]; 0.175 in test [5]; -0.124 in [6]; -0.2 in [7]. Besides, the composite z-score in test [8] was 0.0258; in test [9] it was -0.142; in [10], 0.329. In test [2], this compound had a z-score of -1.36.
